# Measurements taken from PubChem BioAssay (NCATS).
# Results filed as inconclusive are left out. Entries that show only a call come without a potency. A number with no mark means an inactive call. The source made the active and inactive calls. Calls follow the shape of the dose curve; as a rule, active = well fitted cell-killing curve with a large enough effect; inconclusive = small, poorly fitted or top-dose-only effect; inactive = no such curve, though single readings can be large or run the other way.
# Assay: qHTS of pediatric cancer cell lines to identify multiple opportunities for drug repurposing: Primary screen for Rh30 cells (AID 1347107); also: nearly all actives have a fitted effect of over 75% in size
# Conditions: Rh30 rhabdomyosarcoma viability, CellTiter-Glo luminescence, 48 h; series mostly up to 46 µM
# How it was run: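 Cells (500-1,000/well) in growth media were settled 5 h at 37 degrees C, then given compounds for 48 h. Viability was read as CellTiter-Glo luminescence. Primary runs used MIPE at 11 points (0.78 nM-46 µM) and NPC at 8 points (0.59 nM-46 µM); follow-ups used 11 points.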
SMILES,Potency,"activity change, negative = cytotoxic"
C[C@]12C=CC(=O)C=C1CC[C@H]1[C@@H]3C[C@@H](O)[C@](O)(C(=O)CO)[C@@]3(C)C[C@H](O)[C@@]12F,inactive,
CC(=O)OCC1=C(C(=O)O)N2C(=O)[C@@H](NC(=O)Cc3cccs3)[C@H]2SC1,inactive,
CCN(CC)CCNC(=O)c1cc(S(C)(=O)=O)ccc1OC,inactive,
O=C(O)CN(CCOCCOCCN(CC(=O)O)CC(=O)O)CC(=O)O,,25.4% [at 0.597 µM]
Cc1cccc(C)c1NC(=O)C(C)N (stereo not drawn),inactive,
CSc1ccc(C(=O)c2[nH]c(=O)[nH]c2C)cc1,inactive,
C[N+](C)(C)CCCCCCCCCC[N+](C)(C)C,inactive,
Cc1nnc(SCC2=C(C(=O)O)N3C(=O)[C@@H](NC(=O)Cn4cnnn4)[C@H]3SC2)s1,inactive,
CC(C(=O)O)c1ccc(CC2CCCC2=O)cc1 (stereo not drawn),inactive,
CCn1ccnc1CC1COc2ccccc2O1 (stereo not drawn),inactive,
COc1ccc([C@@H]2Sc3ccccc3N(CCN(C)C)C(=O)[C@@H]2OC(C)=O)cc1,inactive,
c1cnc(N2CCN(Cc3ccc4c(c3)OCO4)CC2)nc1,inactive,
CN1CCN(CC(=O)N2c3ccccc3C(=O)Nc3cccnc32)CC1,,18% [at 4.84 µM]
Cc1ccc(=O)n(-c2ccccc2)c1,inactive,
CN/C(=C\[N+](=O)[O-])NCCSCc1ccc(CN(C)C)o1,inactive,
CCCN(CCC)C(=O)C(CCC(=O)O)NC(=O)c1ccccc1 (stereo not drawn),inactive,
O=C1CC2(CCCC2)CC(=O)N1CCCCN1CCN(c2ncccn2)CC1,inactive,
NC(Cc1ccc(Cl)cc1)C(=O)O (stereo not drawn),,30.5% [at 0.597 µM]
